SARS-CoV-2 infection rate data for 13 molecules are collected here from the supplement of paper PMC13380429.

SMILES strings stand for the structures. Unmarked numbers belong to inactive results.

The subject of this assay is Vero E6 infected with SARS-CoV-2. Nature of the assay: SARS-CoV-2 infection rate relative to infected DMSO; higher = more infection, active = 60 or less. The settings on record: 24 h.
For `C=C(C)[C@H]1CN[C@H](C(=O)O)[C@H]1CC(=O)O` [kainic-acid] (10 µM), the SARS-CoV-2 infection rate is 79%.
For `c1ccc2c(CC3=NCCN3)cccc2c1` [naphazoline] (10 µM), the SARS-CoV-2 infection rate was 99%.
In the case of `Cc1ccc(C23CNCC2C3)cc1` (stereo not drawn) [bicifadine] (10 µM) it was 107%.
In the case of `C#Cc1cncc([C@@H]2CCCN2C)c1` [altinicline] (10 µM) it was 98.5%; in that of `CN1CCc2cc3c(cc2[C@H]1[C@@H]1OC(=O)c2c1ccc1c2OCO1)OCO3` [bicuculline-(+)] (10 µM), 98%.
The result for `COc1cc2nc(C3CC3)nc(N3CCN(c4ccccc4OC)CC3)c2cc1OC` (0.833333 µM) reads 99%; that for `C[N+](C)(C)CCCCCNCC12CC3CC(CC(C3)C1)C2` (10 µM), 112%.
With `Cn1c(=O)c(F)c(Nc2ccc(I)cc2F)c2c(=O)n(C[C@@H](O)CO)cnc21` (0.833333 µM), the SARS-CoV-2 infection rate was 109%.
In the case of `N#CC(Cc1ccc(O)cc1)c1ccc(O)cc1` (stereo not drawn) [diarylpropionitrile] (10 µM) it was 99%.
Regarding `O=C(O)c1cc(O)c2c(c1)C(=O)c1cccc(O)c1C2=O` [rhein] (10 µM), the SARS-CoV-2 infection rate is 99.5%.
For `O=C1OC2(c3ccc(O)cc3Oc3cc(O)ccc32)c2ccccc21` [fluorescein] (10 µM), the SARS-CoV-2 infection rate is 110%.
In the case of `COc1ccc(NC(=O)c2ccc(-c3ccc(-c4noc(C)n4)cc3C)cc2)cc1OCCN(C)C` (0.833333 µM) it was 53% (active); in that of `CC1(C)O[C@@H]2[C@@H](CO[C@@]3(COS(N)(=O)=O)OC(C)(C)O[C@@H]23)O1` [topiramate] (10 µM), 102%.
